Consider 59 compounds from PubChem BioAssay AID1962 (The Scripps Research Institute Molecular Screening Center, 2009).

The structures appear in SMILES notation. Among all 300,000 compounds or so, about 2,500 (0.83%) were called active. The entries come from a sample that favours actives as a whole. A number with no mark means an inactive call.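 Rule for the calls: active = inhibition above the mean of all tested compounds plus 3 SD, set per screening campaign (cut at about 24% in these data); inactive = the rest.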

In this test the test system is tRNA 2'-phosphotransferase TPT1 (Candida albicans SC5314). In words: Candida albicans TPT1 enzyme inhibitors, primary screen, biochemical, fluorescence polarization (AID 1962).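 Note: plate controls were DMSO alone for no effect and ferristatin control at 100 nM for full effect.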 The settings on record: recombinant caTPT1, FP RNA substrate dephosphorylation; at 5 µM; hits give high values.
In the case of `COc1ccc(C(C(=O)NC2CCCCC2)N(C(=O)Cc2c[nH]c3ccccc23)c2ccccc2)cc1OC` (centres undefined), the inhibition is 4.78%.
On to `Cn1c2ccccc2c2cc(/C=C(\NC(=O)c3ccccc3)C(=O)NCC(=O)O)ccc21`, for which the inhibition was 86.7% (active).
As for `CCOC(=O)NC(=O)/C(C#N)=C\c1ccccc1`, the figure is -1.78%; as for `COC1(C2=NCCN2)COc2ccccc2O1` (centres undefined), -5.32%.
For `CC(NC(=O)CC1SC(N)=NC1=O)c1ccccc1` (centres undefined), the inhibition is 2.18%.
As for `O=C1NCC(=O)N(Cc2ccccc2)/C1=C/c1ccccc1`, the inhibition was 1.04%.
For the compound `CC[N+](C)(CC)CCC[n+]1c(-c2ccccc2)c2cc(N)ccc2c2ccc(N)cc21`, the inhibition is -27.7%.
The figure for `CN1/C(=c2/s/c(=C3/C(=O)N(c4ccccc4)NC3=Nc3ccccc3)n(C)c2=O)C(C)(C)c2ccccc21` is 128% (active).
The figure for `Cc1ccc2c(c1)N(CC(=O)N1CCOCC1)C(=O)CO2` is 1.05%; for `NS(=O)(=O)c1ccc(CNC(=O)c2cnccn2)cc1` it is -3.97%.
The figure for `COc1ccc(-c2nn(-c3ccccc3)cc2/C=C2/SC(=S)N(CCCC(=O)O)C2=O)c(C)c1` is 1.54%.
On to `CN(C)S(=O)(=O)c1cccc(-c2nn(-c3ccccc3)cc2/C=C2\SC(=S)N(CC(=O)O)C2=O)c1`, for which the inhibition was -1.23%.
In the case of `CNc1nc2c(C)cccn2c(=O)c1C=Nc1ccc(OC)cc1`, the inhibition is 1.1%.
As for `O=C(/C(=C/c1cccc(Cl)c1)c1nc2ccccc2[nH]1)c1ccccc1`, the figure is 6.55%.
For `N#C/C=C(/c1ccc(F)cc1)N1CCOCC1`, the inhibition was -0.18%.
The figure for `Cn1cccc1/C=C1\SC(=O)N(CC(=O)Nc2ccc(F)cc2)C1=O` is 1.77%.
On to `Cc1ccc(N2CCN(c3ccc([N+](=O)[O-])cn3)CC2)c(C)c1`, for which the inhibition was -2.01%.
As for `COC(=O)c1c(C)oc(C)c1S(=O)(=O)Nc1ccc(C(C)C)cc1`, the figure is -2.31%.
Consider `CN(C)/C=C1/Nc2ccccc2C1=O`, for which the inhibition is -4.8%.
With `O=c1[nH]nc(SCCS(=O)(=O)c2ccc(F)cc2)n1-c1ccccc1C(F)(F)F`, the inhibition was -4.89%.
The figure for `CCNc1nc(NCC)nc(N/N=C/c2ccc(O)c(OC)c2)n1` is -0.04%.
For the compound `Cc1ccc(N2NC(=O)/C(=C/C=C/c3ccco3)C2=O)cc1C`, the inhibition was 4.93%.
On to `CC(CCN1CCN=C1N(C)C)c1ccccc1` (centres undefined), for which the inhibition is 1.38%.
As for `O=S(=O)(Nc1ccccc1)c1ccc(NS(=O)(=O)c2cccs2)cc1`, the figure is 3.09%.
As for `CC(C)CCN1NC2(CCC(C)CC2)NC1=S` (centres undefined), the figure is 2.43%.
As for `Cc1ccc(Nc2ccccc2N)cc1`, the figure is 38.5% (active); as for `CCOC(=O)/C(C#N)=C/c1ccc(N2CCCCC2)cc1`, 116% (active); as for `COc1cc(/C=N\Nc2ccc([N+](=O)[O-])cn2)ccc1OCC(=O)O`, 1.83%.
As to `Cc1ccc(C)c(C(=O)N2CCC(n3nccc3NC(=O)C3CC3)CC2)c1`, the inhibition is 1.61%.
Turning to `Nc1nonc1-n1nnc(C(=O)N/N=C/c2ccccc2O)c1CN1CCCC1`, the inhibition is -0.45%.
As for `CC(=O)Oc1cccc(C(=O)Nc2ccccc2NC(=O)c2cccc(OC(C)=O)c2)c1`, the figure is -1.86%; as for `COc1ccc(/C=C(\NC(=O)c2ccccc2)C(=O)NCCN2CCOCC2)cc1OC`, -0.34%; as for `Cc1cc(-c2ccc(S(=O)(=O)N3CCc4ccccc4C3)s2)on1`, -0.99%.
The figure for `COc1ccc(N=C(C)c2sc3ccccc3c2O)cc1` is 63.5% (active); for `CN1CCN(Cc2c(O)ccc3c2oc(=O)c2ccccc23)CC1` it is -1.97%; for `CCOC(=O)c1ccccc1CN1C(=O)c2ccccc2S1(=O)=O` it is -6.64%.
For `O=C(O)CCCC(=O)Nc1ccc(Oc2cccc(C(F)(F)F)c2)nc1`, the inhibition was -1.11%.
As to `Cc1ccc(Nc2ccc(C(N)=O)cc2[N+](=O)[O-])cc1`, the inhibition was -0.98%.
Take `Cc1cc(C)c(/C=C2\C(=O)Nc3ccccc32)[nH]1`: the inhibition was 101% (active).
For the compound `CC1CCN(C(=O)c2ccc3c(c2)NC(=O)CN3)CC1`, the inhibition is 147% (active).
With `Cc1cnc(C(=O)N2CCCC(C(=O)c3ccc(C(F)(F)F)cc3)C2)cn1` (centres undefined), the inhibition was -2.98%.
The figure for `O=C(Nc1ccc([N+](=O)[O-])cc1)OCCc1ccccn1` is 0.72%; for `N#C/C(=C(/O)COc1cccc2ccccc12)c1nc2ccccc2[nH]1` it is 14.7%; for `CCOc1nnc(C)c2c(C)n(-c3cccc(Cl)c3)nc12` it is 24.6% (active).
In the case of `CCCCNC(=O)Nc1c(C)cc(SC#N)cc1C`, the inhibition was -6.37%.
The figure for `O=C(Nc1ccc(S(=O)(=O)Nc2nccs2)cc1)c1cc(-c2ccncc2)nc2ccccc12` is 42.7% (active); for `Cc1ccccc1S(=O)(=O)N1[C@@H](c2cccc(Cl)c2)C(C(=O)O)=CC[C@H]1c1ccc(Cl)cc1` it is -1.82%.
The figure for `CCOc1ccc2nc(N(CCCN(C)C)C(=O)c3ccc(C(=O)c4ccccc4)cc3)sc2c1` is -1.89%; for `O=[N+]([O-])c1ccc(N2CCN(c3ccc(O)cc3)CC2)c(Cl)c1` it is 1.48%.
The figure for `COc1ccccc1C1CC(=O)n2c(nc(-c3ccccc3)c2-c2ccccc2)S1` (centres undefined) is -2.44%; for `Cc1ccc(Cc2nnc(SCC(=O)Nc3ccccc3C)[nH]c2=O)cc1` it is 1.69%.
With `COc1ccc(C2=NOC3(CC(=O)N(c4ccc(Cl)cc4)C3=O)C2)c(OC)c1` (centres undefined), the inhibition was -4.26%.
The figure for `Cc1ccc([C@@H]2CC=C(C(=O)O)[C@H](c3cccc(Cl)c3)N2S(=O)(=O)c2ccc(C)cc2)cc1` is -3.07%; for `CSC1=N/C(=C\C=C\c2cccs2)C(=O)S1` it is 35.6% (active); for `O=C(c1cc(-c2ccc(F)cc2)on1)N1CCN(c2ccc(F)cc2)CC1` it is -5.93%.
Take `CCN(CC)c1ccc2cc(C(N)=O)/c(=N\NC(=O)c3ccncc3)oc2c1`: the inhibition was 133% (active).
The figure for `COc1cccc(OC)c1C(=O)Nc1ccc2c(c1)n(C)c(=O)n2C` is -1.47%; for `N#C/C(=C\c1ccc(-c2cccc([N+](=O)[O-])c2)o1)C(=O)NCCN1CCOCC1` it is 0.6%; for `O=C(c1cc(C(=O)N2CCN(c3ccc(F)cc3)CC2)cc([N+](=O)[O-])c1)N1CCN(c2ccc(F)cc2)CC1` it is -4.38%.
